Assay results: PubChem BioAssay
A number with no mark means an inactive call. For some assays here: Measured potencies and affinities stand elsewhere. Calls of active or inactive are those of the source. Unless noted, no rule for the calls is given here.

Legend:
[1] = antimalarial activity against Dd2 strain (AID 2302;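 active = growth inhibition above 50% at the single 2 µM test dose, taken to imply half-maximal potency below 2 µM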;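 also: 0% = DMSO untreated growth and 100% = chloroquine plus artemisinin killed control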); settings: P. falciparum Dd2 in RBCs, LDH growth readout, 72 h; at 2 µM; hits give high values
[2] = human hepatoma cell viability loss – ATP luminescence, cytotoxicity control for P. falciparum antimalarial project, primary screen (AID 2303;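 active = inhibition above 50%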;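 also: 0% = DMSO wells and 100% = digitonin-killed cells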); settings: HepG2 viability, 24-48 h, at 10 µM, hits give high values
[3] = biological target: L-lactate dehydrogenase (Plasmodium falciparum (isolate CDC / Honduras)) (UniProt Q27743); test: PfLDH activity inhibition – cell lysate, 3D7 strain, counter-screen for P. falciparum growth inhibition project (AID 2304);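 also: 0% = vehicle and 100% = reference inhibitor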; settings: P. falciparum 3D7 crude extract, LDH APAD/NBT absorbance; at 2 µM; hits give high values
Sequence of L-lactate dehydrogenase (Plasmodium falciparum (isolate CDC / Honduras)) (Q27743 whole entry, looked up): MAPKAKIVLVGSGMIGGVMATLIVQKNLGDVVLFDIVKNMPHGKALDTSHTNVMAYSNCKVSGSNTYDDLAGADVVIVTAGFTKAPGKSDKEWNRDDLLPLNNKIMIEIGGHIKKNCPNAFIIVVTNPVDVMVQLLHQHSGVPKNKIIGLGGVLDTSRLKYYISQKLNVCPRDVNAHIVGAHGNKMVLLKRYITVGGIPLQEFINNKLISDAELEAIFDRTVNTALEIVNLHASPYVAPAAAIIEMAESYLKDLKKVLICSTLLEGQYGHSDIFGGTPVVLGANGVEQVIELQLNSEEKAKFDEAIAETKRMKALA

[4] = inhibition of 3D7 malaria parasite growth – strain 3D7 (AID 2306);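 also: 0% = DMSO wells and 100% = chloroquine plus artemisinin control wells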; settings: P. falciparum 3D7 erythrocytic growth, LDH absorbance, 72 h; at 2 µM; hits give high values
[5] = biological target: Calcium-dependent protein kinase 1 (Plasmodium falciparum (isolate 3D7)) (UniProt P62344); test: PfCDPK1 kinase inhibitors, biochemical, TCAMS library (AID 1159585; cut-off not given, nearly all actives have IC50 up to about 0.98 µM;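 also: inhibitors leave more ATP so luminescence rises with inhibition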); settings: recombinant PfCDPK1, Kinase-Glo ATP depletion luminescence
Sequence of Calcium-dependent protein kinase 1 (Plasmodium falciparum (isolate 3D7)) (P62344 whole entry, looked up): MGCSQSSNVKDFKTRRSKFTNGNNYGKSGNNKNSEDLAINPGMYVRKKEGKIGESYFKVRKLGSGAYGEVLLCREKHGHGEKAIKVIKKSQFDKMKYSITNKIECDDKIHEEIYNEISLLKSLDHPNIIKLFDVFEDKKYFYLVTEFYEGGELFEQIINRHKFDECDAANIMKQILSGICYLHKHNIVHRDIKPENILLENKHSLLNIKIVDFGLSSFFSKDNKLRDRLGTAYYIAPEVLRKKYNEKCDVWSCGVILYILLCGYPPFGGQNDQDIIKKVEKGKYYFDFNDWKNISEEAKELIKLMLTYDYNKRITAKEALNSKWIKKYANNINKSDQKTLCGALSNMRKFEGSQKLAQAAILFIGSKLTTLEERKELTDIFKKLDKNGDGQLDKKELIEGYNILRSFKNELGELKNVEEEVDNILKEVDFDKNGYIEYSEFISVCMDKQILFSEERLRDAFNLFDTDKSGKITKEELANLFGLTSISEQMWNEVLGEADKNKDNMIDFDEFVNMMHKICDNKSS

[6] = biological target: Plasmodium falciparum protein kinase 6 (PK6, PF3D7_1337100) (UniProt Q8IDW1); test: PfPK6 kinase inhibitors, biochemical, TCAMS library (AID 1159586); settings: recombinant PfPK6, Kinase-Glo ATP depletion luminescence
Sequence of Plasmodium falciparum protein kinase 6 (PK6, PF3D7_1337100) (Q8IDW1 1-305): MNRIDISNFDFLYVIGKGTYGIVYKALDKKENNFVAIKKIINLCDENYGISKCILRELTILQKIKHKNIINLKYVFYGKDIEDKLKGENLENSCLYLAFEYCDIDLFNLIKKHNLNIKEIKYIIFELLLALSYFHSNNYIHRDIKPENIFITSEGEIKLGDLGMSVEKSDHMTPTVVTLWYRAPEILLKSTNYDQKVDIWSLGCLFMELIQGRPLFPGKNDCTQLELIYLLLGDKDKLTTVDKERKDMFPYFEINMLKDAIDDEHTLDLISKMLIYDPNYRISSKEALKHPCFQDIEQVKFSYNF

[7] = biological target: Protein kinase 7 (PK7), Plasmodium falciparum 3D7 (PF3D7_0213400) (UniProt Q7YTF7); test: inhibition of Plasmodium PK7 catalytic activity – biochemical, TCAMS antimalarial set, Kinase-Glo luminescence (AID 1159587); settings: recombinant PfPK7, Kinase-Glo ATP depletion luminescence
Sequence of Protein kinase 7 (PK7), Plasmodium falciparum 3D7 (PF3D7_0213400) (Q7YTF7 1-343): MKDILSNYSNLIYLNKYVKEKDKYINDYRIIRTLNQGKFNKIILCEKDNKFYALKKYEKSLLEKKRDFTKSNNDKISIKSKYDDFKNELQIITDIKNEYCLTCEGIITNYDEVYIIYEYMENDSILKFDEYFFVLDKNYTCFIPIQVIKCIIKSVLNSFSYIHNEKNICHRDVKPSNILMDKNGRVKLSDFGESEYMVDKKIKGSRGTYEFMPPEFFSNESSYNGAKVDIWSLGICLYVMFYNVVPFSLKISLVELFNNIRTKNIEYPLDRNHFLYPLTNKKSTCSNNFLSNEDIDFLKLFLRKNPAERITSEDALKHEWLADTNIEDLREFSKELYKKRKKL

[8] = biological target: Calcium-dependent protein kinase 4 (Plasmodium falciparum (isolate 3D7)) (UniProt Q8IBS5); test: PfCDPK4 kinase inhibitors, biochemical, TCAMS library (AID 1159588; cut-off not given, nearly all actives have IC50 up to about 0.91 µM); settings: recombinant PfCDPK4, Kinase-Glo ATP depletion luminescence
Sequence of Calcium-dependent protein kinase 4 (Plasmodium falciparum (isolate 3D7)) (Q8IBS5 whole entry, looked up): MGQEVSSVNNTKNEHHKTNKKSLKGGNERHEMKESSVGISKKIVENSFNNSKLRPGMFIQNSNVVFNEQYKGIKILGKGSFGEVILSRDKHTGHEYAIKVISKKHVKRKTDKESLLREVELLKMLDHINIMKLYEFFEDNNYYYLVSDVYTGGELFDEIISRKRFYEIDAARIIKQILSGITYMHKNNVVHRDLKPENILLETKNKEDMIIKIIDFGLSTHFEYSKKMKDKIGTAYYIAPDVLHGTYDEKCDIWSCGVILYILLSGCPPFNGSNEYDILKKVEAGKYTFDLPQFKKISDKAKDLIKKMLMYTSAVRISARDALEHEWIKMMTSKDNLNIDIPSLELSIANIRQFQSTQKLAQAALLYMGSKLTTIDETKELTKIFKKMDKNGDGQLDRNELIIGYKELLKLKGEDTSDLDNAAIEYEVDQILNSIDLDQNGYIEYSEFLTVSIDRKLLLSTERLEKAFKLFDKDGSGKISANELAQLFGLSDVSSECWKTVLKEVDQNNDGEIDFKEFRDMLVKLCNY

Structure (SMILES) | growth inhibition [1] | inhibition [2] | inhibition [3] | growth inhibition [4] | outcome [5] | outcome [6] | outcome [7] | outcome [8]
Cc1nc2ccc3ccc(CNc4ccc(C(=O)N[C@@H](CCC(=O)O)C(=O)O)c(F)c4)cc3c2c(=O)[nH]1 | 96% (active) | 41% | -1% | 96% (active) | inactive | inactive | inactive | inactive
Cc1nc(C)c(CC(=O)Nc2ccc(-c3cccc(-c4nc5c(C)cccc5[nH]4)c3)cc2)s1 | 38% | 41% | -1% | 101% (active) | inactive | inactive | inactive | inactive
CC(C)(C(=O)NCCC1CCN(CCCCCNC(=O)/C=C/c2ccc(Cl)c(Cl)c2)CC1)c1ccc(Cl)cc1 | 33% | 92% (active) | -2% | 89% (active) | inactive | inactive | inactive | inactive
Cc1ccc(CN2CCCN(Cc3cccc(NC(=O)c4ccc(-c5ccccc5)cc4)c3)CC2)cc1C | 19% | 43% | -4% | 84% (active) | inactive | inactive | inactive | inactive
CN1CCCC(CN2CCN(Cc3ccc(-c4cccc(-c5nc6ccccc6[nH]5)c4)cc3)CC2)C1 (stereo not given) | 100% (active) | 57% (active) | -3% | 101% (active) | inactive | inactive | inactive | inactive
CCOc1cccc(C(=O)Nc2nonc2-c2ccc(OC)c(OC)c2)c1 | 95% (active) | 11% | 4% | 92% (active) | inactive | inactive | inactive | inactive
CCC(CC)CN1C(=O)C(C)(c2ccccc2)N=C1N (stereo not given) | 11% | 1% | -2% | 84% (active) | inactive | inactive | inactive | inactive
CC(=O)Nc1cccc(C(=O)Nc2ccc(-c3cccc(-c4nc5ccc(F)cc5[nH]4)c3)cc2)c1 | 8% | 90% (active) | 0% | 96% (active) | inactive | inactive | inactive | inactive
COc1ccc(CN2CCC(CNCCc3c(Cl)cccc3Cl)CC2)cc1 | 69% (active) | 45% | -11% | 98% (active) | inactive | inactive | inactive | inactive
COc1ccc(Nc2nccc(-c3cccc(NC(=O)c4cc5cc(F)ccc5[nH]4)c3)n2)cc1 | 37% | 3% | 5% | 92% (active) | inactive | inactive | inactive | inactive
Cc1c(C(=O)Nc2cc(Sc3ccc(F)cc3)cc([N+](=O)[O-])c2)sc2ncn(Cc3cccc(F)c3)c(=O)c12 | 53% (active) | -1% | 5% | 100% (active) | inactive | inactive | inactive | inactive
Cc1ccc(Nc2cc(C)nn2-c2nc(C)cc(=O)[nH]2)cc1 | 95% (active) | 54% (active) | -3% | 97% (active) | inactive | inactive | inactive | inactive
Cc1cc(OCCCN2CCC(NS(=O)(=O)c3ccc(C(F)(F)F)cc3)CC2)c2ccccc2n1 | 24% | 12% | 1% | 95% (active) | inactive | inactive | inactive | inactive
O=C(Nc1ccc(N2CCNCC2)cc1)c1ccn2ncc(-c3cccc(Cl)c3)c2n1 | 53% (active) | 79% (active) | -2% | 96% (active) | inactive | inactive | inactive | inactive
CCOc1ccc(C=CC(=O)Nc2ccc3nc(N4CCOCC4)cc(C)c3c2)cc1OC | 23% | 14% | 5% | 92% (active) | inactive | inactive | inactive | inactive
CSc1ccc(NC(=O)Nc2cc(C)nc3ccccc23)cc1Br | 66% (active) | 7% | -6% | 101% (active) | inactive | inactive | inactive | inactive
Cc1ccc(S(=O)(=O)n2nccc2-c2c(-c3ccc(Cl)cc3)noc2C)cc1 | 97% (active) | -1% | -2% | 97% (active) | inactive | inactive | inactive | inactive
COc1cc2c(cc1OC)C(C(=O)Nc1cc(OC)c(OC)c(OC)c1)C(c1ccc(SC)cc1)N(C)C2=O (stereo not given) | 64% (active) | 14% | 2% | 97% (active) | inactive | inactive | inactive | inactive
Cc1ccc(C2CCN(CCCCNC(=O)c3ccc(NC(=O)c4ccc(Cl)cc4)cc3)CC2)c(OCC(F)(F)F)c1 | 84% (active) | 32% | -4% | 99% (active) | inactive | inactive | inactive | inactive
Clc1cc(Nc2ccnc3ccc(Br)cc23)ccc1Oc1ccc2ccccc2c1Cl | 93% (active) | 5% | -5% | 100% (active) | inactive | inactive | inactive | inactive

Structure (SMILES) | growth inhibition [1] | inhibition [2] | inhibition [3] | growth inhibition [4] | outcome [5] | outcome [6] | outcome [7] | outcome [8]
Cc1ccc(NCC(=O)Nc2ccc(F)c(Cl)c2)cc1S(=O)(=O)N1CCOCC1 | 97% (active) | 2% | 0% | 98% (active) | inactive | inactive | inactive | inactive
CS(=O)(=O)Nc1cccc(-c2cnc3[nH]cc(-c4ccc(C(=O)O)c(F)c4)c3c2)c1 | 76% (active) | 27% | 5% | 99% (active) | inactive | inactive | inactive | inactive
O=C(NCc1ccc(Cl)c(Cl)c1)c1ccc(C2CCCN(Cc3ccc4nc[nH]c4c3)C2)cc1 (stereo not given) | 83% (active) | 9% | 3% | 100% (active) | inactive | inactive | inactive | inactive
CC(C)CCN1CCCN(Cc2ccc(C(=O)Nc3ccc(C(C)(C)C)cc3)cc2)CC1 | 12% | 49% | -1% | 92% (active) | inactive | inactive | inactive | inactive
Cc1cccc2[nH]c(-c3ccc(-c4cccc(CN5CCN(CCN6CCOCC6)CC5)c4)s3)nc12 | 83% (active) | 33% | -2% | 101% (active) | inactive | inactive | inactive | inactive
CCCCCN1C(=O)N(c2ccc(Cl)c(Cl)c2)C(N(O)C(=O)Nc2ccc(Cl)c(Cl)c2)C1(C)C (stereo not given) | 99% (active) | -2% | 6% | 94% (active) | inactive | inactive | inactive | inactive
O[C@@H](c1ccccc1)[C@@H]1CN(Cc2ccccc2)CC[C@@]1(O)c1ccccc1 | 82% (active) | 4% | -2% | 91% (active) | inactive | inactive | inactive | inactive
NCC(=O)NC12CC3CC(CC(C3)C1)C2 | -4% | 15% | -2% | 87% (active) | inactive | inactive | inactive | inactive
COc1cccc(C(=O)[C@H]2C[C@@H]2CN(C)CC(O)c2cc(C)c(OC)cc2C)c1 (stereo not given in full) | 73% (active) | 8% | 2% | 88% (active) | inactive | inactive | inactive | inactive
Oc1ccc(CCNCCCCCCNCCc2ccc(Cl)c(Cl)c2)cc1O | 2% | 21% | -1% | 101% (active) | inactive | inactive | inactive | inactive
CCN(CC)C(C)(C)CN(Cc1ccc(-c2ccc(C(F)(F)F)cc2)cc1)C(=O)Cn1c(CCc2cccc(F)c2F)nc(=O)c2ccccc21 | 79% (active) | 53% (active) | -2% | 91% (active) | inactive | inactive | inactive | inactive
CN1CCC(N2CCN(Cc3ccc(-c4cccc(-c5nc6ccc(F)cc6[nH]5)c4)cc3)CC2)CC1 | 99% (active) | 67% (active) | -1% | 101% (active) | inactive | inactive | inactive | inactive
N#Cc1cccc(C(=O)Nc2cccc(-c3ccc(CN4CCC(O)CC4)cc3)c2)c1 | 2% | 15% | 1% | 86% (active) | inactive | inactive | inactive | inactive
CN(C)C(=O)CC(=O)NCc1cccc(Cl)c1 | 3% | 4% | 3% | 99% (active) | inactive | inactive | inactive | inactive
Cc1nc(-c2ccc(-c3ccc(NC(=O)Nc4ccc(I)c(OCCN(C)C)c4)cc3)c(C)c2)no1 | 92% (active) | 47% | 2% | 101% (active) | inactive | inactive | inactive | inactive
CC(C)c1ccc(NC(=O)c2ccc(C(=O)NC3CCN(CC4CCCCC4)C3)cc2)cc1 (stereo not given) | 26% | 35% | 3% | 93% (active) | inactive | inactive | inactive | inactive
CCCCN1CCCC[C@H]1[C@@H](O)c1ccnc2ccc(OCC)cc12 | 88% (active) | 6% | -2% | 100% (active) | inactive | inactive | inactive | inactive
CNC(=O)/C=C/c1cc(NC(=O)Nc2cc(C)nc3c(F)cccc23)ccc1OC | 70% (active) | -3% | 2% | 98% (active) | inactive | inactive | inactive | inactive
Clc1cc(Nc2ncnc3cc(C#C[C@H]4CCCN4)sc23)cc2[nH]c(Cc3ccccc3)nc12 | 57% (active) | 29% | 1% | 91% (active) | inactive | inactive | inactive | inactive
CCC(C)NC(=O)Nc1ccc(-c2cccc(-c3nc4c(C)cccc4[nH]3)c2)cc1 (stereo not given) | 83% (active) | 55% (active) | 6% | 102% (active) | inactive | inactive | inactive | inactive
